Test [1] is described as follows: qHTS assay to identify small molecule antagonists of the estrogen receptor alpha (ER-alpha) signaling pathway using the BG1 cell line in the presence of 0.1 nM 17-beta-estradiol - cell viability counter screen (AID 1259241). Further: nearly all actives have a fitted effect of over 40% in size. An outline of the steps: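 Viability in VM7Luc4E2 cells after 22 hr compound exposure under 0.1 nM 17beta-estradiol stimulation, by CellTiter-Fluor.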
On the technique in general: qHTS replaces the single test concentration by a dilution series.

A short description of test [2]: qHTS assay to identify small molecule antagonists of the androgen receptor (AR) signaling pathway using the MDA cell line in the presence of 0.5 nM R1881 - cell viability counter screen (AID 1259242). Further: nearly all actives have a fitted effect of over 45% in size. An outline of the steps:
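R1881 at 0.5 nM final stimulated MDA-kb2 cells during 16 hr compound treatment at 37C. Cytotoxicity read: CellTiter-Fluor fluorescence after 30 min.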

The nature of test [3]: qHTS assay to identify small molecule HDAC inhibitors (AID 1259364).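 Further: wild-type HCT-116 cells with endogenous class I/II HDAC activity; top concentration of the series differs between compounds; nearly all actives have a fitted effect of over 45% in size.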 An outline of the steps: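 Relative class I and II HDAC activity is taken from the luminogenic signal in HCT-116 cells, with compound exposure 2 hr and reagent development 30 min at room temperature.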
The nature of test [4]: qHTS assay to identify small molecule HDAC inhibitors - cell viability counter screen (AID 1259365). Further: series mostly up to about 92 µM; nearly all actives have a fitted effect of over 50% in size. An outline of the steps: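 Cytotoxicity was gauged in wild-type HCT-116 cells after a brief 2hr treatment with DMSO-dissolved compounds at 37C and 5% CO2, using CellTiter-Glo luminescence developed for 30min at room temperature.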
Test [5] in a line: qHTS assay to identify small molecule agonists of the sonic hedgehog signaling (Shh) pathway - cell viability counter screen (AID 1259366). Further: nearly all actives have a fitted effect of over 50% in size. The essentials:
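Stable Gli1-Luc NIH/3T3 clone, 2,000 cells/well. Compound exposure 24hr at 37C. Read-out: CellTiter-Fluor fluorescence.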

Test [6] in a line: qHTS assay to identify small molecule antagonists of the sonic hedgehog signaling (Shh) pathway - cell viability counter screen (AID 1259367). Further: nearly all actives have a fitted effect of over 55% in size. The essentials: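 Using CellTiter-Fluor, viability of Gli1-Luc reporter 3T3 cells is read by fluorescence in the wells used for the Shh luciferase assay. Treatment lasts 23 hr with conditioned medium, then reagent 1 hr at 37C.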
Test [7] is described as follows: qHTS assay to identify small molecule agonists of the sonic hedgehog signaling (Shh) pathway (AID 1259368; calls by dose curve;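 further: NIH/3T3-derived 3T3Gli1-Luc cells carrying a stable Gli1-driven firefly luciferase reporter; series mostly up to about 92 µM; nearly all actives have a fitted effect of over 15% in size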). An outline of the steps: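 Mouse fibroblast (NIH/3T3) reporter cells with stably integrated Gli1-Luc were treated 24 hr with compound; firefly luciferase luminescence served as the read-out.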
Test [8] in a line: qHTS assay to identify small molecule antagonists of the sonic hedgehog signaling (Shh) pathway (AID 1259369; calls by dose curve; further: nearly all actives have a fitted effect of over 45% in size). The essentials:
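Conditioned medium drives Shh signalling in 3T3Gli1-Luc cells; compounds in DMSO co-applied, 24hr at 37 C, then luciferase luminescence.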

Test [9] deals with Estrogen receptor beta (Homo sapiens) (UniProt Q92731). Description: qHTS assay to identify small molecule agonists of the estrogen receptor beta (ER-beta) signaling pathway (AID 1259377; active means well fitted activation curve with a large enough effect in the signal ratio in the repeat runs, not every such curve was filed as active; the % refers to the signal ratio). An outline of the steps: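 Measured by fluorescence intensity from a B/G FRET beta-lactamase substrate (2 h, room temperature) in ER-beta-UAS-bla HEK293T cells treated with DMSO-dissolved compounds for 16 hr at 37C and 5% CO2.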
Estrogen receptor beta (Homo sapiens), sequence (Q92731 whole entry, looked up): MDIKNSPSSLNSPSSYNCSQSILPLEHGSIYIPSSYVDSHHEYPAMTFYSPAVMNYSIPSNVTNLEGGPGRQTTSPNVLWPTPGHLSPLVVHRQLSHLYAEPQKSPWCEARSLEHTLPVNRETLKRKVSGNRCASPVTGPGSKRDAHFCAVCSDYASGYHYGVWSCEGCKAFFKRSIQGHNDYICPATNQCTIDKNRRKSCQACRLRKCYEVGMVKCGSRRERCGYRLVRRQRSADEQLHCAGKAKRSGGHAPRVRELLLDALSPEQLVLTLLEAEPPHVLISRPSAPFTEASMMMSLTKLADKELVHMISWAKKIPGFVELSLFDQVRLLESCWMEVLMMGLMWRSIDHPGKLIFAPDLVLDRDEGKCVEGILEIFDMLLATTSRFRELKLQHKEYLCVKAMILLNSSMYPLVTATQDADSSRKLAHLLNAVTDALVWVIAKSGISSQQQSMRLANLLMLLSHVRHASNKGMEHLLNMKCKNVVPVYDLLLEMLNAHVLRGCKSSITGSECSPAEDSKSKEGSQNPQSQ

Test [10] has the same target. Description: qHTS assay to identify small molecule antagonists of the estrogen receptor beta (ER-beta) signaling pathway (AID 1259378; active means well fitted inhibition curve with a large enough effect in the signal ratio in the repeat runs, not every such curve was filed as active; the % refers to the signal ratio). An outline of the steps:
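Antagonist mode: compounds added to beta-lactamase reporter HEK293T ER-beta-UAS cells stimulated with E2 (1nM final), 16 hr at 37C. LiveBLAzer B/G FRET substrate, 2 hours room temperature, fluorescence read-out.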

Test [11] in a line: qHTS assay to identify small molecule agonists of the estrogen receptor beta (ER-beta) signaling pathway - cell viability counter screen (AID 1259380). Further: nearly all actives have a fitted effect of over 30% in size. The essentials:
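Cells used were ER-beta-UAS-bla HEK293T in medium with 2% charcoal-stripped FBS. They were treated for 16 hr at 37C. Viability came from CellTiter-Glo luminescence.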

The nature of test [12]: qHTS assay to identify small molecule antagonists of the estrogen receptor beta (ER-beta) signaling pathway - cell viability counter screen (AID 1259382). Further: series mostly up to about 92 µM; nearly all actives have a fitted effect of over 55% in size. An outline of the steps:
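Agonist-stimulated (1nM E2) ER-beta-UAS-bla HEK293T cells are incubated with library compounds for 16 hr at 37C. Cell viability is then assessed in the reporter-assay wells by adding CellTiter-Glo and reading luminescence after 30 min.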

The target in test [13] is Thyrotropin receptor (Homo sapiens) (UniProt P16473). Briefly: qHTS assay to identify small molecule antagonists of the thyroid stimulating hormone receptor (TSHR) signaling pathway (AID 1259385; calls by dose curve; further: nearly all actives have a fitted effect of over 20% in size; further: potency means the concentration at half of the fitted maximal effect). An outline of the steps:
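Antagonist mode: compound-treated TSHR-expressing HEK293 cells were stimulated with 1.5 ng/mL TSH (final) in presence of Ro20-1724 for 30 min at RT. HTRF cAMP detection after 1 h; each compound tested at 15 concentrations, triplicate.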

Test [14] is described as follows: qHTS assay to identify small molecule agonists of the androgen receptor (AR) signaling pathway in the presence of an antagonist - cell viability counter screen (AID 1259379).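 Further: MDA-kb2 human breast cancer cells carrying an MMTV luciferase reporter; series mostly up to about 92 µM; nearly all actives have a fitted effect of over 25% in size.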 The essentials: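 A CellTiter-Fluor read-out measured viability of MDA-kb2 reporter cells (MMTV promoter with AR and GR response elements). Treatment: nilutamide 3.0uM final with compounds at 15 concentrations, 16 hr, 37C, 0% CO2.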

Test [15] can be described thus: qHTS assay to identify small molecule agonists or antagonists of the thyroid stimulating hormone receptor (TSHR) signaling pathway - wild type cell line counter screen (AID 1259384; calls by dose curve). An outline of the steps:
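Counter screen in untransfected Hek293: compounds (15-point titration, triplicate) plus phosphodiesterase inhibitor Ro20-1724 added after 18 h plating; 30 min RT. Intracellular cAMP via competitive d2/cryptate immunoassay, 1 h incubation.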

Test [16] in a line: qHTS assay to identify small molecule phospholipidosis (PLD) inducers (AID 1259344; active means well fitted curve in the direction sought with a large enough effect; an effect the other way counts as inactive or inconclusive). An outline of the steps:
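Fluorescent phospholipid staining (LipidTOX Red) measured by automated microscopy in fixed HepG2 cells after 24 h treatment; nuclei counterstained with Hoechst 33342; amiodarone as reference inducer.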

Molecules are shown by their SMILES. A number with no mark means an inactive call. Inconclusive results are not listed. Active and inactive are the calls of the source. Unless noted, the call rests on the fitted dose curve; in most records, active means well fitted curve in the direction sought with a large enough effect in the repeat runs; inconclusive means weak or mixed curves; inactive means no such curve, though single readings can be large; an effect the other way counts as inactive or inconclusive.

Thyrotropin receptor (Homo sapiens), sequence (P16473 whole entry, looked up): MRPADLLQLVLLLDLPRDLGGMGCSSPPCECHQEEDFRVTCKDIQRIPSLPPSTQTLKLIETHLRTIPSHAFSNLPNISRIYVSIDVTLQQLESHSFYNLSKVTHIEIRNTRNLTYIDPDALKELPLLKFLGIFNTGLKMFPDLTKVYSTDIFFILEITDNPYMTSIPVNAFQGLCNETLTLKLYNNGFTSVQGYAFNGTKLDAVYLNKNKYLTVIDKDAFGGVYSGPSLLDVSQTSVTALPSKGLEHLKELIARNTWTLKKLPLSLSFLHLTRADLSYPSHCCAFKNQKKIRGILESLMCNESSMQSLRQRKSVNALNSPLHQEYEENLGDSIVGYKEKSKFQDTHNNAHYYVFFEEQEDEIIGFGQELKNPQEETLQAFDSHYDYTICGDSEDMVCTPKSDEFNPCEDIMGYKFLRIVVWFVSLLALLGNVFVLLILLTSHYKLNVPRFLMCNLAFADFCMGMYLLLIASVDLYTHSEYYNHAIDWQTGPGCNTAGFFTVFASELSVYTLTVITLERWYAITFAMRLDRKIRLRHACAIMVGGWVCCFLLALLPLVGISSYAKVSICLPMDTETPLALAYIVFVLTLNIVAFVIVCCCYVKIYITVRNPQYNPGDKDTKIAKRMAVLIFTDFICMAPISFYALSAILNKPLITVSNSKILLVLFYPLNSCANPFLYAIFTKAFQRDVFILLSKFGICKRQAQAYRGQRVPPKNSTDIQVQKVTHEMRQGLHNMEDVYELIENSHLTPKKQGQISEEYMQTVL

Take `Cn1c(N)nc2nc[nH]c2c1=O`: the Potency entry in test [1], in test [2], in [3], in test [5], in [6] and in test [8] was “inactive” each time. Further, the Potency result in test [9], in test [10], in test [11] and in [12] was “inactive” in each case. In addition, the result in [4] and in [7] was inactive. The Potency in test [13] is 48 µM (active).
In the case of `O=C(O)/C=C/c1cnc[nH]1`, the Potency result in test [1], in [2], in [3], in test [5], in [6] and in test [8] was “inactive” each time. The Potency entry in test [9], in [10], in test [14], in test [11], in [12] and in [13] was “inactive” each time. Further, the call in test [7] was inactive.
For `CC(O)C1CCCCC1` (configuration not stated), the Potency result in test [1], in test [2], in test [5], in [6], in test [8] and in [10] was “inactive” in each case. Also, the Potency entry in [14], in test [11], in test [12], in test [15] and in test [13] was “inactive” throughout. For the same compound, the compound was called inactive in test [4] and in [7].
For the compound `CN(C)C/C=C(/c1ccc(Br)cc1)c1cccnc1`, the Potency result in [1], in test [2], in test [16], in [5], in test [6] and in [14] was “inactive” each time. Besides, the Potency entry in [11], in test [12] and in test [13] was “inactive” in each case. The outcome in [7] was inactive.
As to `NCc1ccccc1`, the Potency entry in test [1], in [2], in test [3], in [5], in [6] and in test [8] was “inactive” in each case. Further, the Potency entry in [9], in test [10], in test [14], in test [11], in test [12] and in test [15] was “inactive” each time. In test [13], the Potency entry is “inactive”. Besides, the result in [4] was inactive.
Consider `CCCCc1cc2ccccc2c(OCCN(C)C)n1`, for which the Potency result in test [1], in test [2], in [3], in test [5], in test [6] and in [14] was “inactive” each time. Further, in test [13], the Potency entry was “inactive”. The outcome in test [4] and in [7] was inactive.
As to `CC(C)=CCCC(C)CC=O` (configuration not stated), the Potency entry in test [1], in test [2], in [3], in test [5], in test [6] and in test [8] was “inactive” each time. Besides, the Potency entry in [14], in test [15] and in test [13] was “inactive” each time. Further, the compound was classed as inactive in [4] and in test [7].
Take `CC(=O)OC/C=C/c1ccccc1`: the Potency entry in test [1], in [2], in [3], in test [5], in test [6] and in [8] was “inactive” each time. Besides, the Potency result in test [10], in test [14], in [11], in test [12], in test [15] and in [13] was “inactive” throughout. Besides, the outcome in test [4] and in [7] was inactive.
As to `CCCCCCCCCCCCCCCC(=O)OC/C=C(C)/C=C/C=C(C)/C=C/C1=C(C)CCCC1(C)C`, the Potency entry in [1], in test [2], in [3], in [5], in test [6] and in test [14] was “inactive” each time. Further, the Potency result in test [11], in test [15] and in [13] was “inactive” throughout. Further, in test [4], the result was inactive.
